# Key:
# Experiment in all cases: DAPPL (digital affinity profiling via proximity ligation, sequencing); 10 mM Tris-HCl pH 7.5, 50 mM NaCl, 1 mM DTT, 4% glycerol, room temperature, 30 min; GST-TFs on glutathione beads, 16-mer random dsDNA library, 0.1% formaldehyde crosslink after washing; high values mean tight binding
# FLI1 = target: T1, FLI1 (Homo sapiens, UniProt Q01543 1-452); details: protein: recombinant; tags: N-terminal GST; dsDNA, one strand shown
# T1 sequence: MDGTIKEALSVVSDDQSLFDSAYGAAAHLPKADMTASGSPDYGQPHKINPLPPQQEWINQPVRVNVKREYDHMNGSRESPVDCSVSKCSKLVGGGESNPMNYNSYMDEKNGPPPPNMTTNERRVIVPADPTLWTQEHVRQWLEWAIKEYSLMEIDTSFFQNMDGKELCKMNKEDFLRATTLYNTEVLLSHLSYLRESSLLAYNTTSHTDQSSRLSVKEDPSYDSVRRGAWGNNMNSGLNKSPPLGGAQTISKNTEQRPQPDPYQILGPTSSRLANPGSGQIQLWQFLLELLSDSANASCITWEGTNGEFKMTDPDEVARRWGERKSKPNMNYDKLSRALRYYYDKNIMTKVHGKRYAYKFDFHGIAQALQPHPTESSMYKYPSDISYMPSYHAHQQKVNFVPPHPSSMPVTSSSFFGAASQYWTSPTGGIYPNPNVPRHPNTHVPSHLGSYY
# Method in brief: (§1)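 Human transcription factors carrying a GST fusion were produced in yeast, bound to glutathione beads, tagged with DNA barcodes and pooled together with a tag-only sample. Each pool was held with 200 nmole of a random double-stranded 16-mer DNA library in Tris/NaCl/DTT/glycerol buffer for 30 min at room temperature, then washed, crosslinked in 0.1% formaldehyde, proximity-ligated with BsaI/T4 ligase (1 h, 37 °C), PCR-amplified and sequenced on an Illumina NextSeq500. Binding signal is the read frequency of each hexamer for a given factor divided by its frequency in the tag-only sample.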
# ELK1 = target: T2, ELK1 (Homo sapiens, UniProt P19419 1-428); details: protein: recombinant; tags: N-terminal GST; dsDNA, one strand shown
# T2 sequence: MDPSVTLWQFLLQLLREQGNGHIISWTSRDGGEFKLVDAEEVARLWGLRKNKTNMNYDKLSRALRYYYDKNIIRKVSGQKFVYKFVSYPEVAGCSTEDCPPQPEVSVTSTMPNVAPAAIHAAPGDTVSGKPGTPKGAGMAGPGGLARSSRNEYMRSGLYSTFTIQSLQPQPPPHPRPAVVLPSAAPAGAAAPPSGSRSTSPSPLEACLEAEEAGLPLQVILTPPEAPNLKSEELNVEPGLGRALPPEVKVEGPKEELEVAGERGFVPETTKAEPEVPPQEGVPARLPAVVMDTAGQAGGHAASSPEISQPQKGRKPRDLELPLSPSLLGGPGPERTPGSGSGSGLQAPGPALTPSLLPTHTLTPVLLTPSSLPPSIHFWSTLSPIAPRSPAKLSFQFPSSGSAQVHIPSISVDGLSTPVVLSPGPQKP
# Method in brief: as §1
# GABPA = target: T3, GABPA (Homo sapiens, UniProt Q06546 1-454); details: protein: recombinant; tags: N-terminal GST; dsDNA, one strand shown
# T3 sequence: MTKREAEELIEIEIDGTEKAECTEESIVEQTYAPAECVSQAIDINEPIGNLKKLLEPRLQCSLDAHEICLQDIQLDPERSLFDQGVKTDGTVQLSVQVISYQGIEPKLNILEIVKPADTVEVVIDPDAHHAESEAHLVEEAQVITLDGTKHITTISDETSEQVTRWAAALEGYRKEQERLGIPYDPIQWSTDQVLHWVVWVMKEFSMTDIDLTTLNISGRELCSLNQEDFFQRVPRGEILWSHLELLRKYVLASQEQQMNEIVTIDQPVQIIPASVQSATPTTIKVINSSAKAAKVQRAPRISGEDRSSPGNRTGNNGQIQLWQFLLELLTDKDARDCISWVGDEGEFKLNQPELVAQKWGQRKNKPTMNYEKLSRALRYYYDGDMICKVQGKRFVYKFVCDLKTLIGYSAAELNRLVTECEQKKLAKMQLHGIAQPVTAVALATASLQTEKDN
# Method in brief: as §1
# ELF1 = ELF1 (Homo sapiens, UniProt P32519 1-619); details: protein: recombinant; tags: N-terminal GST; dsDNA, one strand shown
# Sequence of ELF1 (P32519 whole entry): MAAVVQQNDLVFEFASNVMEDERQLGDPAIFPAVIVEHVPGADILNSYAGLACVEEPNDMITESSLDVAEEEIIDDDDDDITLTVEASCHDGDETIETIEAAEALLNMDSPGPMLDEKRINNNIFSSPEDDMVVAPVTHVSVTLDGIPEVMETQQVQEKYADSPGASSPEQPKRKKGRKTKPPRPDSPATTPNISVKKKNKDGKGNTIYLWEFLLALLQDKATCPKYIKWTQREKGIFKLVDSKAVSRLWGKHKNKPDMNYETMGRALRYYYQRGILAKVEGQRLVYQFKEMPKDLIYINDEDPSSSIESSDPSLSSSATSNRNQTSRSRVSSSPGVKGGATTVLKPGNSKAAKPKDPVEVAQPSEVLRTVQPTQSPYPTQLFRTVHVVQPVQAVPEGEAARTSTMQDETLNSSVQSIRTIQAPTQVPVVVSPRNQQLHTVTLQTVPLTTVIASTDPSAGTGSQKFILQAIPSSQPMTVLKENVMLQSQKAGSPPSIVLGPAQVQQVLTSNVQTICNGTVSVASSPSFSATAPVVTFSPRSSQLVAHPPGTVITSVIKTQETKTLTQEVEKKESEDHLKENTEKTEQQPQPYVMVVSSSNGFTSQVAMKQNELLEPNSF
# Method in brief: as §1
# EHF = target: T4, EHF (Homo sapiens, UniProt Q9NZC4 1-300); details: protein: recombinant; tags: N-terminal GST; dsDNA, one strand shown
# T4 sequence: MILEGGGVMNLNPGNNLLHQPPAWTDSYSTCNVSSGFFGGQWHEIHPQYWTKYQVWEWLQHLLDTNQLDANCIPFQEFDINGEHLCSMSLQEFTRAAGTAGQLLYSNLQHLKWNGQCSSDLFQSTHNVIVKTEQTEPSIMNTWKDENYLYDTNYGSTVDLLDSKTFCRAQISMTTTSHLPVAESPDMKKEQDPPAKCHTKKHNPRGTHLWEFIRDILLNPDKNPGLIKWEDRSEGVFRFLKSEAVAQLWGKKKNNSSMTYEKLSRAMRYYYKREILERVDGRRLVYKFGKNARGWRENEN
# Method in brief: as §1
# SPI1 = SPI1 (Homo sapiens, UniProt P17947 1-270); details: protein: recombinant; tags: N-terminal GST; dsDNA, one strand shown
# Method in brief: as §1
# SPIB = SPIB (Homo sapiens, UniProt Q01892 1-262); details: protein: recombinant; tags: N-terminal GST; dsDNA, one strand shown
# Sequence of SPIB (Q01892 whole entry): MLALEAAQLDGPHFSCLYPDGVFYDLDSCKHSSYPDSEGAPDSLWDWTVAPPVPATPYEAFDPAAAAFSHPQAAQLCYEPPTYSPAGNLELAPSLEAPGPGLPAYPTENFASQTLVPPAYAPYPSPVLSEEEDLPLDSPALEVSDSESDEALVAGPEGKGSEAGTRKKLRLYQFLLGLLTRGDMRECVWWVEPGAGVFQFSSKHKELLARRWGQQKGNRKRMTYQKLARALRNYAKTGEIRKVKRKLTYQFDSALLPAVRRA
# Method in brief: as §1
# ELK3 = target: T5, ELK3 (Homo sapiens, UniProt P41970 1-407); details: protein: recombinant; tags: N-terminal GST; dsDNA, one strand shown
# T5 sequence: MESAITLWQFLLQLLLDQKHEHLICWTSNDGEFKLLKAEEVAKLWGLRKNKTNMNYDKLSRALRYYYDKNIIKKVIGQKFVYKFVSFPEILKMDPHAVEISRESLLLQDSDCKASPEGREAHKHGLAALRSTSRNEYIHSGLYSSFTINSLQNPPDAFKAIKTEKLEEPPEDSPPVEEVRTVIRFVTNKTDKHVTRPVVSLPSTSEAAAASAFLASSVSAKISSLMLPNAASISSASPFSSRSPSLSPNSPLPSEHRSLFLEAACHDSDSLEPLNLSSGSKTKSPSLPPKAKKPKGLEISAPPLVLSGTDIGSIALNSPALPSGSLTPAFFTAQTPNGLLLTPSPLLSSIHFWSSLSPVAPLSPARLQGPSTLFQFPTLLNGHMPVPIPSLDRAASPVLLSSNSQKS
# Method in brief: as §1
# ETV5 = ETV5 (Homo sapiens, UniProt P41161 1-510); details: protein: recombinant; tags: N-terminal GST; dsDNA, one strand shown
# Sequence of ETV5 (P41161 whole entry): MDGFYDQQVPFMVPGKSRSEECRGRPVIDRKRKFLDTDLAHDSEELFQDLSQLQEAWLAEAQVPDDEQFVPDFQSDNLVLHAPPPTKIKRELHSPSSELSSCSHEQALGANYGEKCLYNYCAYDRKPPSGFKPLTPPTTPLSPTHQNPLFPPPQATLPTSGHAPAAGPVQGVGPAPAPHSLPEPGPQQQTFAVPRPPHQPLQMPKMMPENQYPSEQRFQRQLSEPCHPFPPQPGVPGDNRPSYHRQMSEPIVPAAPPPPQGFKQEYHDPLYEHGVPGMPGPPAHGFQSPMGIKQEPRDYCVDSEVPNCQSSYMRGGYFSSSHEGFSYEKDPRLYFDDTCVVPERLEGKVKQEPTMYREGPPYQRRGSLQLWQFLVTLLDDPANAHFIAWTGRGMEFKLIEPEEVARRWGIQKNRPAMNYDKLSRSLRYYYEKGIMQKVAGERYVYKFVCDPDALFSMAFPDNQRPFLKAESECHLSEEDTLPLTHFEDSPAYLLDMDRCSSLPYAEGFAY
# Method in brief: as §1
# HSF1 = HSF1 (Homo sapiens, UniProt Q00613 1-529); details: protein: recombinant; tags: N-terminal GST; chain copies: 3; dsDNA, one strand shown
# Sequence of HSF1 (Q00613 whole entry): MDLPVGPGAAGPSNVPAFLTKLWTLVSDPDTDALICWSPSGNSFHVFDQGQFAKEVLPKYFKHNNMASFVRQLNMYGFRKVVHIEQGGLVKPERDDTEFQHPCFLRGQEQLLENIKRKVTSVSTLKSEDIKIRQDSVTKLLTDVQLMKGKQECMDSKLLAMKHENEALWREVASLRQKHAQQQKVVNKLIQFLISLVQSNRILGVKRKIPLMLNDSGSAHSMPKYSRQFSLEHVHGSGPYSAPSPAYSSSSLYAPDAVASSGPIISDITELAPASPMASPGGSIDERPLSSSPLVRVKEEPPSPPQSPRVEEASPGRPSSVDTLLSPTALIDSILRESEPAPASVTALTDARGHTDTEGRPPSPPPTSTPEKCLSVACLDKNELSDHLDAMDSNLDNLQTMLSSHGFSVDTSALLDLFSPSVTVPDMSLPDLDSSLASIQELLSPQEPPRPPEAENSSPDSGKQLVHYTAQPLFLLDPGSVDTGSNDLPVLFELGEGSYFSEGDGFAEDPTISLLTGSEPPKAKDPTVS
# Method in brief: as §1
# SPIC = target: T6, SPIC (Homo sapiens, UniProt Q8N5J4 1-248); details: protein: recombinant; tags: N-terminal GST; dsDNA, one strand shown
# T6 sequence: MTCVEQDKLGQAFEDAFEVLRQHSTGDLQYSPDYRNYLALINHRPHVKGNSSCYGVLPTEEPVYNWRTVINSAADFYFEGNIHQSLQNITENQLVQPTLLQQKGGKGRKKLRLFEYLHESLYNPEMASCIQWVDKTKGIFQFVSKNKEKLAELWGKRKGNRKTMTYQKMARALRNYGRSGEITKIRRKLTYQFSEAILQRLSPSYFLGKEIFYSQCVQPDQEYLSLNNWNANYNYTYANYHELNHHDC
# Method in brief: as §1
# ELF4 = ELF4 (Homo sapiens, UniProt Q99607 1-663); details: protein: recombinant; tags: N-terminal GST; dsDNA, one strand shown
# Sequence of ELF4 (Q99607 whole entry): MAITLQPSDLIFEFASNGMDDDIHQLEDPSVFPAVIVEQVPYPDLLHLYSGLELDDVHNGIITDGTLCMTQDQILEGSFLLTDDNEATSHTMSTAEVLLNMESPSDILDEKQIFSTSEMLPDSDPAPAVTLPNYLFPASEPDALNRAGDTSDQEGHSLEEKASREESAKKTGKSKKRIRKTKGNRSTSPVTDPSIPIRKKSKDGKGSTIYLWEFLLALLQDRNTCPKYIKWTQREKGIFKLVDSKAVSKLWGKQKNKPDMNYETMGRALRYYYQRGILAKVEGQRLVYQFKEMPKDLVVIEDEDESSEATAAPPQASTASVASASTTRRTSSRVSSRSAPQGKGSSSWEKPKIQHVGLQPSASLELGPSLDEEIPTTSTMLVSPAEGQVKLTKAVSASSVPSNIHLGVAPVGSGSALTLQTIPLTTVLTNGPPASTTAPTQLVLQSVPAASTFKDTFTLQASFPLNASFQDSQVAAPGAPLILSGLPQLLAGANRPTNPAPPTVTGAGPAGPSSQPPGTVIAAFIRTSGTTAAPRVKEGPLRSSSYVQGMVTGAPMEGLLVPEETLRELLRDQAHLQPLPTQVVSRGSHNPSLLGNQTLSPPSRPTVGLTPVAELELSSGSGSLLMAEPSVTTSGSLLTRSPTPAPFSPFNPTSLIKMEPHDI
# Method in brief: as §1
# ELK4 = target: T7, ELK4 (Homo sapiens, UniProt P28324-2 1-405); details: protein: recombinant; tags: N-terminal GST; dsDNA, one strand shown
# T7 sequence: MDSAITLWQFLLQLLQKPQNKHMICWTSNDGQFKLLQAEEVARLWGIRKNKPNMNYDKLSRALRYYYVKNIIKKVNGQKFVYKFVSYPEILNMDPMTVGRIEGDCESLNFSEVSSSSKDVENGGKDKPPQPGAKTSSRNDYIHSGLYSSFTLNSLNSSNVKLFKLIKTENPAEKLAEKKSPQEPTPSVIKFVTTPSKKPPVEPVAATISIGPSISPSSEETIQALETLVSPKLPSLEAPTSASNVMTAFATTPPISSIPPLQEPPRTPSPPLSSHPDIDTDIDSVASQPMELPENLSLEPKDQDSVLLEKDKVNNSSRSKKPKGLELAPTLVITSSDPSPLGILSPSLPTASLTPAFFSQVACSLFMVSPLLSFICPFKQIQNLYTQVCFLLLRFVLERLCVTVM
# Method in brief: as §1
# ETV2 = target: T8, ETV2 (Homo sapiens, UniProt O00321 1-342); details: protein: recombinant; tags: N-terminal GST; dsDNA, one strand shown
# T8 sequence: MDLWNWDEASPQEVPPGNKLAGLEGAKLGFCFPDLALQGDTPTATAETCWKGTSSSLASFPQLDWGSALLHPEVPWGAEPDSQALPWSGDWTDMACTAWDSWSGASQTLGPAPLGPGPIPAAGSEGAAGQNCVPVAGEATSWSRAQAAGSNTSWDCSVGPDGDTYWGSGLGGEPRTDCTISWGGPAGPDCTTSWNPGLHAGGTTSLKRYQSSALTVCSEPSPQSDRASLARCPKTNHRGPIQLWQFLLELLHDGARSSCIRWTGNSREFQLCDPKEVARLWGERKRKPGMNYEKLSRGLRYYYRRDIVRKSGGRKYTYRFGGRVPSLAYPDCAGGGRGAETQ
# Method in brief: as §1
# ELF3 = target: T9, ELF3 (Homo sapiens, UniProt P78545 1-371); details: protein: recombinant; tags: N-terminal GST; dsDNA, one strand shown
# T9 sequence: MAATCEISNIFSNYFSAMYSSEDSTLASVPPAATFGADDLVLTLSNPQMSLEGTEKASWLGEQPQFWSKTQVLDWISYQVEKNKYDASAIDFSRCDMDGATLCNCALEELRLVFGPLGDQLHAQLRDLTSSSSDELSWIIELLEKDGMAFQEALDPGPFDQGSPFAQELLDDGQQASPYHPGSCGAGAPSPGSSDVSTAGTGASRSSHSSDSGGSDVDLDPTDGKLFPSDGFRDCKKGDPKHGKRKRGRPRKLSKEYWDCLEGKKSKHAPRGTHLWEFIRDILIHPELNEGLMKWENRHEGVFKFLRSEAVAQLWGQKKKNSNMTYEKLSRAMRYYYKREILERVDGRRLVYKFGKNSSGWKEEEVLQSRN
# Method in brief: as §1
sequence,measurement,setting,value
AAAGGT,binding signal,FLI1,"1.1 fold enrichment (6-mer frequency, TF over GST control)"
same,binding signal,ELK1,"1.06 fold enrichment (6-mer frequency, TF over GST control)"
same,binding signal,GABPA,"1.1 fold enrichment (6-mer frequency, TF over GST control)"
same,binding signal,ELF1,"1.07 fold enrichment (6-mer frequency, TF over GST control)"
same,binding signal,EHF,"1.06 fold enrichment (6-mer frequency, TF over GST control)"
same,binding signal,SPI1,"1.01 fold enrichment (6-mer frequency, TF over GST control)"
same,binding signal,SPIB,"1.02 fold enrichment (6-mer frequency, TF over GST control)"
same,binding signal,ELK3,"1.05 fold enrichment (6-mer frequency, TF over GST control)"
same,binding signal,ETV5,"1.05 fold enrichment (6-mer frequency, TF over GST control)"
same,binding signal,HSF1,"1.02 fold enrichment (6-mer frequency, TF over GST control)"
same,binding signal,SPIC,"1.09 fold enrichment (6-mer frequency, TF over GST control)"
same,binding signal,ELF4,"1.02 fold enrichment (6-mer frequency, TF over GST control)"
same,binding signal,ELK4,"1.05 fold enrichment (6-mer frequency, TF over GST control)"
same,binding signal,ETV2,"1.06 fold enrichment (6-mer frequency, TF over GST control)"
same,binding signal,ELF3,"1.17 fold enrichment (6-mer frequency, TF over GST control)"
